# From PMC7819943, “Rice protein-binding microarrays: a tool to detect cis-acting elements near promoter regions in rice”
# Whole data set: some 68,000 sequences, median “fluorescence intensity (a.u.)” near 9,100, cut for the highest 2% near 16,000. For the sample, the highest values were picked, then their nearest neighbours and some sequences at random.
# Target: OsWRKY34 (Oryza sativa, UniProt Q0JBA9 1-250)
# Assay: protein-binding microarray (RPBM); PBS, 2% BSA, 51.3 ng/ul salmon testes DNA, 50 uM zinc acetate, 200 nM TF, 25 C, 1 h; high values mean tight binding
# Settings: protein: recombinant; tags: N-terminal polyhistidine and DsRed monomer fusion (pET32a); label: CyDye5-dUTP incorporated in the synthesized complementary strand; 3' TTTTT single-stranded linker to array surface; dsDNA, one strand shown
# Outline: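 Binding signal is reported as fluorescence intensity per feature (arbitrary units) from an Axon 4000B scanner. Incubation used 200 nM of each Ni–NTA-purified, N-terminally polyhistidine- and DsRed-fused transcription factor from E. coli BL21-CodonPlus on a double-stranded custom Agilent array for 1 h at 25 °C, with 50 µM zinc acetate in the buffer, followed by washing.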
# OsWRKY34, sequence (Q0JBA9 entry or part of it): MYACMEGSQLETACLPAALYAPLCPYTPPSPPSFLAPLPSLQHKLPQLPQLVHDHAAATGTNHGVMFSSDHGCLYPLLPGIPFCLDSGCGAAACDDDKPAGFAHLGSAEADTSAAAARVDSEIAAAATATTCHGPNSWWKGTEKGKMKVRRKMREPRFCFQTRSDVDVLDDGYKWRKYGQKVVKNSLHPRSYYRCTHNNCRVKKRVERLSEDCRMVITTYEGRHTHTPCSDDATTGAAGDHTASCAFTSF
row,Sequence,binding signal
1,CCCGCTGGTGCACTTCAACGCTACTCCTCTTCGCCGCCAACGGAGTCACCTAGTGCAG,9270 fluorescence intensity (a.u.)
2,ATGTACGACGCTATTGACTTTTTAACCAACGTTTGACTATCGGAGTCACCTAGTGCAG,11000 fluorescence intensity (a.u.)
3,GTGCTGTGATTGGCCGCGCGGGATTTCCTGGGCGGGCGGGCGGAGTCACCTAGTGCAG,15500 fluorescence intensity (a.u.)
4,ACGCCTACAATGGTACTGTGTTTTTTTTATGATAGCGGTGCGGAGTCACCTAGTGCAG,8060 fluorescence intensity (a.u.)
5,ATATATATATATATATATATATATATGCAGCAACAGGGCCCGGAGTCACCTAGTGCAG,17400 fluorescence intensity (a.u.)
6,CTTGGTTTCTTGTTGTGCAACTCTCGTCGTCTCGTTCATCCGGAGTCACCTAGTGCAG,11500 fluorescence intensity (a.u.)
7,CACTCAACCTAACTGTTGAACGGTCCTGTTCTGGCCAACGCGGAGTCACCTAGTGCAG,8890 fluorescence intensity (a.u.)
8,AATGATTACAACCTACCTCTTCTCAGCGGGGTGTCCATTACGGAGTCACCTAGTGCAG,8260 fluorescence intensity (a.u.)
9,GGTGGGTGGGCATTTGCAACAAAATAACTTACGGGGTGGACGGAGTCACCTAGTGCAG,17000 fluorescence intensity (a.u.)
10,GTGTGGGGCTTTTAACTTTTTGTCACTTTTAAATTTTAAACGGAGTCACCTAGTGCAG,21300 fluorescence intensity (a.u.)
11,AACTCAGTCTCAGCTCACATGATGCATCATCAGCCATGGCCGGAGTCACCTAGTGCAG,8200 fluorescence intensity (a.u.)
12,CCTCCTTGTTGCGGTCGTCTTTCGCTCTATCTTCCTTGTCCGGAGTCACCTAGTGCAG,11100 fluorescence intensity (a.u.)
13,GTTGTCATTGTCGCGTCGTCACCTCTGATTGCGTCATTCCCGGAGTCACCTAGTGCAG,16500 fluorescence intensity (a.u.)
14,AGAGGAGAGGAGGGTTCAGATGTGGTGGGTCTATATAGCGCGGAGTCACCTAGTGCAG,9610 fluorescence intensity (a.u.)
15,AAATATCAACCACATGCTCCTACTTCTATGGAAATTGATTCGGAGTCACCTAGTGCAG,10400 fluorescence intensity (a.u.)
16,CACCCTCGTTTCCACCCGCGCCCGCGCGCCGCGCGCCACTCGGAGTCACCTAGTGCAG,10800 fluorescence intensity (a.u.)
17,CCCGTGCTCTTTGTAGATTTACTACCTTTGGACTTGACCTCGGAGTCACCTAGTGCAG,11200 fluorescence intensity (a.u.)
18,CAAGGCCCGCCCATCCGTCTCCTCACACTCTGGCACACCTCGGAGTCACCTAGTGCAG,8580 fluorescence intensity (a.u.)
19,TCCTGTGTTTTGCAATCCTCTGTTTTTACACTTGCATTCCCGGAGTCACCTAGTGCAG,10400 fluorescence intensity (a.u.)
20,GCACAAAACCCTCGAGCACCGCCCGCCGCTATATAACAACCGGAGTCACCTAGTGCAG,9960 fluorescence intensity (a.u.)
21,AGACATTCTCCATTTTCTTTCTTCTCTTCACTCACACTCACGGAGTCACCTAGTGCAG,8800 fluorescence intensity (a.u.)
22,ACCCACCATGCCACCCCACTCCTTCTTTAAACTTGTAAACCGGAGTCACCTAGTGCAG,9480 fluorescence intensity (a.u.)
23,AGTAATTTATGTTTGACTATTTTTTTAAAAATTTTTTATGCGGAGTCACCTAGTGCAG,10800 fluorescence intensity (a.u.)

row,Sequence,binding signal
1,ACCAACCAACCACTGCTCTCGCCGCGCCGTCCTCTTCATCCGGAGTCACCTAGTGCAG,18200 fluorescence intensity (a.u.)
2,AGACCAAGCCATATCACCTTATGTAATTTCTTTATGTGCTCGGAGTCACCTAGTGCAG,9010 fluorescence intensity (a.u.)
3,AGTAAAGTCCATCACCGGTCCCTAAACTTGTACCGCTATGCGGAGTCACCTAGTGCAG,8810 fluorescence intensity (a.u.)
4,TTATGGGTATGTCACCAGGGGTTTAATCTTTCATTTTCAACGGAGTCACCTAGTGCAG,12300 fluorescence intensity (a.u.)
5,CTTTCTTTCTTTCTTTCTTCTTTTTTTTCTTTTTTTTTTGCGGAGTCACCTAGTGCAG,8640 fluorescence intensity (a.u.)
6,TGTGCCGTGACTCGATGTGCTCCTCCATCTCTTGCTGCAACGGAGTCACCTAGTGCAG,8170 fluorescence intensity (a.u.)
7,GGTTTGTTTGGAGGCGCAATGTTTCTCACCCTGTCGTTCCCGGAGTCACCTAGTGCAG,12700 fluorescence intensity (a.u.)
8,CTTTGCTTGGTTGCTTGTGTTGTGTGCTGTGCTGTGCAGTCGGAGTCACCTAGTGCAG,8220 fluorescence intensity (a.u.)
9,TCTCTCTCTCTCTCCTCTGCATCCGCGCGCATTGCTCGATCGGAGTCACCTAGTGCAG,9000 fluorescence intensity (a.u.)
10,TGTTTCTATCTCGTATCTTCTCTTCCAAGCATGTATTTCCCGGAGTCACCTAGTGCAG,8650 fluorescence intensity (a.u.)
11,GAGAGAGGGGTTGGGTTTGGTTGGTGTTTGTGTGGAGATGCGGAGTCACCTAGTGCAG,12800 fluorescence intensity (a.u.)
12,GGTGTGGGGCCCACCTGCAGCCTCACATCGGCACCAGCTGCGGAGTCACCTAGTGCAG,18600 fluorescence intensity (a.u.)
13,ATCCGTTGCCCTCGCTCCTATAACTGCGTTGACATGTCGCCGGAGTCACCTAGTGCAG,9550 fluorescence intensity (a.u.)
14,CAACATCTTCTTTAGTTGCTCACACTTTTTCTTAGAATCACGGAGTCACCTAGTGCAG,8340 fluorescence intensity (a.u.)
15,TGGTGGAGAAGCTAATGAAGAGGGTGTTTTGTTGACTATGCGGAGTCACCTAGTGCAG,8500 fluorescence intensity (a.u.)
16,TTAAACTGTATACCGTCGCTCGCGTCGCGCGCCGTTGACGCGGAGTCACCTAGTGCAG,9730 fluorescence intensity (a.u.)
17,ACTTCTACTCCTACTTCCCTGTGTGGCCCACAGCTAGATACGGAGTCACCTAGTGCAG,10300 fluorescence intensity (a.u.)
18,TTGACCACCAAGCTCCTGCTTCTTGCAATCTTGATCGATACGGAGTCACCTAGTGCAG,9170 fluorescence intensity (a.u.)
19,GCTAGATTGGATAAGGAGGGGAGGAGGGTGGAGGGGAGGGCGGAGTCACCTAGTGCAG,22700 fluorescence intensity (a.u.)
20,GGGGCGCCGCCGTTCGTCCTGCTGCTTCCGCCGCATCCTGCGGAGTCACCTAGTGCAG,9650 fluorescence intensity (a.u.)
21,ATGCACCACTGTTCCTGTCCTGGCTTTGCACAACATCCATCGGAGTCACCTAGTGCAG,13300 fluorescence intensity (a.u.)
22,CTCGCTTCTTCTTCCTTCTTTCCGTCCTCGCCGCCCCGCGCGGAGTCACCTAGTGCAG,8470 fluorescence intensity (a.u.)
23,CCAAGCGCCCGCCGCCTCGCTCCCTCCTCTTCCTTGACCTCGGAGTCACCTAGTGCAG,35200 fluorescence intensity (a.u.)
